Our source for the growth values is PubChem BioAssay (NCI).

Where “and” joins values, the source holds several entries; their conditions need not be identical. Equal values may be shown once. About 83,000 compounds went through this panel and 20% of them were active in at least one assay; those are over-represented in the sample as a whole.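 Assay: single dose, 48 h. Readout: percent growth (0 = no net growth; negative = cell death). Active: <10.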 Calls of active or inactive are those of the source.

The test deals with HOP-62 NSCLC. The test is described as follows: NCI-60 one-dose screen, 48 h (100 = growth as untreated, 0 = no growth, -100 = all killed). As to conditions: 10 µM unless noted.
Consider `O=C(O)C1C2CCC1C(O)C2` (centres undefined), for which the growth is 87.9% (inactive) and 112% (inactive).
As to `CC1=C2[C@@H](CC1)[C@]1(C)O[C@@](C3CC3)(C[C@H]1OC(=O)CO)[C@H]2OC(=O)/C=C/c1ccccc1`, the growth was 89.6% (inactive).
The figure for `CON1CCC[C@]2(C)[C@H]3CC[C@@H]4[C@H]5[C@@H](O)C(C)(C)CC[C@]5(CO)CC[C@@]4(C)[C@]3(C)CC[C@H]2C1(C)C` is 95.6% (inactive).
For `O=C(Nc1ccccc1C(=O)N/N=C(\c1ccccc1)c1ccccn1)c1ccccc1`, the growth is 9.93% (active).
The figure for `CNC(=O)c1cc(Oc2ccc3nc(NC(=O)Nc4ccc(C(F)(F)F)cc4)sc3c2)ccn1` is 67.4% (inactive); for `COc1cc(CO)cc2cc3ccccc3nc12` it is 95.7% (inactive); for `Cc1ccc(S(=O)(=O)OC[C@@]2(C)CC[C@]3(C)CC[C@]4(C)C(=CC[C@@H]5[C@@]6(C)CCCNC(C)(C)[C@@H]6CC[C@]54C)[C@@H]3C2)cc1` it is -82.8% (active).
As to `O=C1C(c2c[nH]c3ccccc23)=C(c2coc3cc(Br)ccc23)C(=O)N1O`, the growth was 104% (inactive).
As for `Cc1ccc(Cc2cnc(NC(=O)c3cc(C)oc3C)s2)cc1`, the growth was 86% (inactive).
The figure for `CN(Cc1ccccc1)c1nc(Cl)c(C2CC(c3ccc4c(c3)OCO4)=NN2c2cc(Cl)cc(Cl)c2)s1` (centres undefined) is 89.2% (inactive).
With `COc1ccc(/C=C/C(=O)c2cc3c(N)c(C(=O)Nc4ccccc4Cl)sc3nc2C)cc1`, the growth was 45.3% (inactive).
In the case of `COc1ccc(/C=N/NC(=O)CN2CCN(c3cc4c(cc3F)c(=O)c(C(=O)O)cn4C3CC3)CC2)cc1O`, the growth is 98.9% (inactive).
In the case of `COc1ccc(-c2csc(NC(=O)CN3CCN(CCO)CC3)n2)cc1NS(=O)(=O)c1cccc2c(N(C)C)cccc12`, the growth is 79.9% (inactive).
Turning to `COc1cccc(NC(=O)c2sc3nc(C)c(C(O)c4ccccc4)cc3c2N)c1` (centres undefined), the growth was 32.5% (inactive).
The figure for `COc1ccc(N2CCN(S(=O)(=O)c3oc(-c4ccccc4)nc3C#N)CC2)cc1` is 106% (inactive).
Take `O=S(=O)(O)c1ccc(N=Nc2ccc(N=Nc3cccc4ccccc34)c(S(=O)(=O)O)c2)cc1`: the growth was 107% (inactive).
The figure for `O=C1/C(=C/c2ccc(F)c(F)c2)CN(C(=O)C(Cl)Cl)C/C1=C\c1ccc(F)c(F)c1` is -57.7% (active); for `O=S(=O)(Nc1cc(Sc2cccc3cccnc23)c(O)c2ccccc12)c1ccc(F)cc1` it is 44.7% (inactive); for `COc1cc(Cl)cc(-c2nn(C(=O)NS(=O)(=O)c3ccc(Cl)cc3)cc2-c2ccncc2)c1` it is 59.4% (inactive).
The figure for `CCN1CCN(CC(=O)Nc2nc3ccc(NCc4ccc(C)cc4)cc3s2)CC1` is 78.5% (inactive); for `COc1cc(-c2nc(SCCC(C)C)nc(Nc3ccc(F)cc3)c2C#N)cc(OC)c1OC` it is 17.8% (inactive); for `O=C(/C=C/c1ccc([N+](=O)[O-])cc1)c1ccccc1` it is 83% (inactive).
With `COc1cc(-c2nn(-c3cccc(NC(=O)CCN4CCN(C)CC4)c3)cc2-c2ccncc2)ccc1Cl`, the growth was 24.6% (inactive).
`N#CC(Cc1cccc2ccccc12)c1cc2ccccc2[nH]1` (centres undefined): the growth was 78.4% (inactive).
As to `C#CCOCC1CN(C)C(=O)O1` (centres undefined), the growth was 131% (inactive).
Regarding `Cc1ccc(/C=C/c2c(C(=O)/C=C/c3ccccc3)c(C)nc3ccccc23)cc1`, the growth is -18% (active).
On to `Cc1ccc(-c2nc(C#N)c(S(=O)(=O)N(C)C)o2)cc1`, for which the growth is 96.7% (inactive).
As to `O=C(Nc1ncc(Cc2cccc(C(F)(F)F)c2)s1)c1ccc(-n2cnnn2)cc1`, the growth is 104% (inactive).
On to `COc1c(F)cc(-n2c(C(=O)N3CC(F)C3)cc3cccnc32)cc1F`, for which the growth was 97.8% (inactive).
Take `N=C1/C(=C2\NC3C=CC=CC3S2)C(c2ccc(Cl)cc2)C2C(=O)N(c3ccccc3)C(=S)N12` (centres undefined): the growth is 105% (inactive).
For the compound `COc1ccc(Cl)cc1Nc1nc(C(F)(F)F)ccc1C(=O)N/N=C/c1ccc(N(C)C)cc1`, the growth was 73.6% (inactive).
Take `Cc1ccc(NC(=O)c2ccc(CN3CCN(C)CC3)cc2)cc1Nc1nccc(-c2cccnc2)n1`: the growth is 84.9% (inactive).
As to `C=C1C(=O)O[C@H]2[C@H]1CC/C(COC(=O)NCCCCNC(=O)OC/C1=C/CC[C@@]3(C)O[C@H]3[C@H]3OC(=O)C(=C)[C@@H]3CC1)=C\CC[C@@]1(C)O[C@@H]21`, the growth was 73.8% (inactive).
Regarding `C[C@@H]1O[C@@H](O[C@H]2[C@@H](OC(=O)[C@]34CCC(C)(C)C[C@H]3C3=CC[C@@H]5[C@@]6(C)C[C@H](O)[C@H](O[C@@H]7O[C@H](CO)[C@@H](O)[C@H](O)[C@H]7O)[C@@](C)(CO)[C@@H]6CC[C@@]5(C)[C@]3(C)C[C@H]4O)OC[C@@H](O)[C@@H]2O)[C@H](O)[C@H](O[C@@H]2OC[C@@H](O)[C@H](O[C@@H]3OC[C@](O)(CO)[C@H]3O[C@@H]3OC[C@@H](O)[C@H](O)[C@H]3O)[C@H]2O)[C@H]1O[C@@H]1OC[C@](O)(CO)[C@H]1O`, the growth is 74% (inactive).
Turning to `NC(=O)c1c(NC(=O)/C=C/c2cccs2)sc2c1CCC(=O)C2`, the growth was 87.3% (inactive).
Regarding `CC1=CC(C)(C)NC(=S)N1c1ccc(Cl)cc1`, the growth was 108% (inactive) and 102% (inactive).
On to `Cc1cc(N2CCCCC2)nc(NCc2cc(Nc3ccnc4cc(Cl)ccc34)ccc2F)n1`, for which the growth is -49.5% (active).
With `CCCCCCCC/C=C\CCCCCCCCOc1ccccc1CC(=O)NCC[N+]1(C)CCOCC1`, the growth is 50.6% (inactive).
Turning to `COc1nc2ccc(C)cc2cc1/C=[N+](\[O-])c1ccccc1`, the growth is 81.7% (inactive).
